Results: PubChem BioAssay (Tox21)
Values joined by “and” are separate entries in the source; they are usually repeats but may differ in a detail not shown here. Identical values can stand only once. Records with an inconclusive call do not appear. A number with no mark means an inactive call. Active and inactive are the calls of the source. Calls come from the whole dose curve; as a rule, active = well fitted cell-killing curve with a large enough effect in the repeat runs; inconclusive = weak or mixed curves, or effect the other way; inactive = no such curve, though single readings can be large or run the other way.

experiment: qHTS assay for identifying genotoxic compounds that show differential cytotoxicity against isogenic chicken DT40 cell lines with known DNA damage response pathways - Rev3 mutant cell line (AID 743014); conditions: chicken DT40 Rev3-/- viability, CellTiter-Glo, 40 h; series mostly up to 68.4 µM; activity, negative = cytotoxicity: at the top concentration; note: nearly all actives have a fitted effect of over 55% in size
Text: National Center for Advancing Translational Sciences [NCATS]
NIH Chemical Genomics Center [NCGC]
U.S. Environmental Protection Agency [EPA]
National Institutes of Environmental Health Sciences [NIEHS]
National Toxicology Program [NTP]
U.S. Food and Drug Administration [FDA]
DNA repair pathways play a critical role in cellular homeostasis by repairing DNA damage induced by endogenous processes and xenobiotics. Isogenic chicken DT40 cell lines deficient in different DNA repair pathways can be used to identify genotoxic compounds and aid in characterizing the nature of the DNA damage induced. Two DNA repair-deficient cell lines with disrupted genes, Rad54/Ku70 or Rev3, were used to screen the Tox21 10K compound library. Possible genotoxicity was based on the presence of a significant increase in cytotoxicity in one or more of the DNA repair-deficient cell lines compared to that observed in the parental DNA repair-proficient cell line. CellTiter Glo viability assay (Promega, Madison, WI) was used to measure cell viability in these cells after compound treatment. This assay includes the data from the Rev3 mutant cell line.
Tox21 Assay Protocol Summary:
300 DT40 mutant cells in 5 uL/well were dispensed into white, solid-bottom 1536-well plates using a Multidrop Combi (ThermoFisher Scientific, Waltham, MA) dispenser. After the assay plates were incubated at 37 C/5% CO2 for approximately 0.5 hour, 23 nL of compounds dissolved in DMSO, positive controls or DMSO only was transferred into the assay plate by a pintool work station (Kalypsys, San Diego, CA). The assay plates were incubated at 37 C/5% CO2 for 40 hours. After 5 uL per well of CellTiter-Glo reagent was added into each well of the assay plates, the plates were incubated for 30 min at room temperature and the luminescence intensity of the plates was measured using a ViewLux (PerkinElmer, Shelton, CT) plate reader.
% is set by controls: 0 for no effect and ±100 for the full control effect; potency is the fitted concentration of half-maximal effect.

SMILES | activity, negative = cytotoxicity | Potency
Cc1c(N)cccc1[N+](=O)[O-] | -1.28% [at 95 µM] | 
COc1cccc(N(C)C(=S)Oc2ccc3c(c2)CCCC3)n1 |  | 26.6 µM (active)
Nc1ccc(S(=O)(=O)Nc2ccccc2)cc1 | 17% | 
COc1cc(C(=O)OCCCN2CCCN(CCCOC(=O)c3cc(OC)c(OC)c(OC)c3)CC2)cc(OC)c1OC |  | 15 µM (active)
C=CCOC(=O)CCC1CCCCC1 | -15.4% | 
Cc1cccc(C)c1OCC(=O)N[C@@H](Cc1ccccc1)[C@@H](O)C[C@H](Cc1ccccc1)NC(=O)[C@H](C(C)C)N1CCCNC1=O |  | 16.8 µM (active)
O=C(OCCc1ccccc1)c1ccccc1 | -22.8% | 
OCCNCc1ccccc1 | -27.4% | 
O=C1OC(=O)C2C3C=CC(C3)C12 (stereo not given) | -7.76% | 
CCN(CC)c1ccc2c(-c3ccccc3C(=O)O)c3ccc(=[N+](CC)CC)cc-3oc2c1 |  | 8.63 µM (active)
CCOC(=O)C1=C[C@]2(CC)CCCN3CCc4c(n1c1ccccc41)[C@@H]32 |  | 10.6 µM (active) and 9.44 µM (active)
CC(=O)NO | 7.39% | 
O=C(O)C1(C(=O)Nc2ccc(Cl)cc2Cl)CC1 |  | 68.6 µM (active)
C/C(=C(\CCOP(=O)(O)O)SC(=O)c1ccccc1)N(C=O)Cc1cnc(C)nc1N | -0.556% [at 31.4 µM] | 
CCCCCCCCO[C@@H]1O[C@H](CO)[C@@H](O)[C@H](O)[C@H]1O | -1.53% | 
O=C(O)c1nc(Cl)c(Cl)c(Cl)c1Cl | -16% | 
CC(CSC(=O)c1ccccc1)C(=O)N1C[C@@H](Sc2ccccc2)C[C@H]1C(=O)O (stereo not given in full) | 14.1% | 
CCCCC(CC)CN1C(=O)C2C3C=CC(C3)C2C1=O (stereo not given) |  | 27.3 µM (active)
C[N+]1(CC2COC(c3ccccc3)(C3CCCCC3)O2)CCCCC1 (stereo not given) |  | 3.76 µM (active)
CC[N+]1(CC)CCC(=C(c2ccccc2)c2ccccc2)C1C (stereo not given) |  | 16.8 µM (active)

SMILES | activity, negative = cytotoxicity | Potency
CCn1cc(C(=O)O)c(=O)c2cnc(N3CCNCC3)nc21 | 12.1% [at 31.4 µM] | 
O=C1CCCCCCCCCCCC(=O)OCCO1 |  | 27.3 µM (active)
O=P(O)(OCc1ccccc1)OCc1ccccc1 | 0.0133% | 
COc1ccc(C)cc1[N+](=O)[O-] | 2.96% [at 95 µM] | 
CC(C)C[C@H]1C(=O)N2CCC[C@H]2[C@]2(O)O[C@](NC(=O)[C@@H]3C=C4c5cccc6[nH]c(Br)c(c56)C[C@H]4N(C)C3)(C(C)C)C(=O)N12 |  | 10.6 µM (active) and 7.34 µM (active)
CCCCCCCC#N | -1.11% | 
CC(C)OC(=O)C(C)N(C(=O)c1ccccc1)c1ccc(F)c(Cl)c1 (stereo not given) |  | 6.86 µM (active)
CCCCCC[C@@H](O)C/C=C\CCCCCCCC(=O)OC | -0.17% [at 95 µM] | 
C=C(C)C(=O)OCC | 4.97% [at 95 µM] | 
NC(N)=NCCC[C@H](N)C(=O)O | 6.81% | 
CN(C)c1ccc(CCO)cc1 | -0.46% | 
CN(C)CCCN1c2ccccc2Sc2ccccc21 |  | 5.69 µM (active)
O=CC1CC=CCC1 (stereo not given) | 0.637% | 
Cc1ncc(CO)c(C=O)c1O | 6.81% | 
CN1CCC(=C2c3ccccc3Sc3ccccc32)CC1 |  | 5.96 µM (active)
CCc1c(C(=O)NN2CCCCC2)nn(-c2ccc(Cl)cc2Cl)c1-c1ccc(Br)cc1 |  | 15.4 µM (active)
OCCN1CCN(CCCN2c3ccccc3C=Cc3ccccc32)CC1 |  | 1.68 µM (active) and 15 µM (active)
O=C(Nc1ccccc1)c1ccccc1O |  | 48.6 µM (active)
O=C(O)c1ccc(S(=O)(=O)O)cc1C(=O)O | 2.76% | 
CCCCCCCC/C=C\CCCCCCCC(=O)OCC | 5.83% | 
